Test results reported in PubChem BioAssay (EPA / NIEHS).
The source holds several records for some structures; these can differ, active in one and inactive in another. Active and inactive are the calls of the source. Rule for the calls: active = hit-call score of the fitted dose curve at least 0.9, where 1 is the maximum; inactive = score below 0.9.

Read-out: Pselectin, SELP (gene 6403)
Test: BSK_4H_Pselectin: BioMAP Diversity Plus: 4H Assay for Pselectin Biomarker Activity (AID 2283026)
Conditions: primary human endothelial cells (HUVEC); actives raise or lower the signal
Procedure: BSK_4H is a cell-based, multiplexed-readout assay that uses umbilical vein endothelium, a human vascular primary cell, with measurements taken at 24 hours after chemical dosing in a 96-well plate.BSK_4H_Pselectin is an assay component measured in the BSK_4H assay. It measures P-Selectin antibody related to regulation of gene expression using ELISA technology.Data from the assay component BSK_4H_Pselectin was analyzed into 1 assay endpoint. This assay endpoint, BSK_4H_Pselectin, was analyzed with bidirectional fitting relative to DMSO as the negative control and baseline of activity. Using a type of binding reporter, gain or loss-of-signal activity can be used to understand changes in the signaling as they relate to the gene SELP. Furthermore, this assay endpoint can be referred to as a primary readout, because this assay has produced multiple assay endpoints where this one serves a signaling function. To generalize the intended target to other relatable targets, this assay endpoint is annotated to the cell adhesion molecules intended target family, where the subfamily is selectins.
The levels of cell surface (or secreted, indicated by the prefix "s") biomarker endpoints were measured by ELISA. Overt cytotoxicity to cells in confluent adherent cultures (all systems other than the BT system) was assessed by measuring total protein levels using sulforhodamine B (SRB) staining in parallel cultures at the time of biomarker measurements, indicated as SRB endpoints. For proliferation assays for adherent cell types, individual cell types are cultured at sub-confluence and relative cell numbers quantified by SRB staining at time points optimized for each system (48 h: 3C and CASM3C systems; 72 h: BT and HDF3CGF systems; 96 h: SAg system). SRB was performed by staining cells with 0.1% SRB after fixation with 10% TCA and reading wells at 560 nm.Viability and proliferation of PBMC (T cells) was quantified by Alamar Blue reduction for the SAg and BT systems. For PBMC viability (referred to as PBMC Cytotoxicity within the assay endpoint names), cells were plated (75,000/well in a 96-well plate) and then chemical samples added for 1 h before addition of activators, SEB and TSST-1 (20 ng/mL final concentration each). Cells were incubated for 90 h. Then, Alamar Blue (20 uL/well) (Invitrogen, Cat DAL1100) was added for 6 h, and the plates were read with a fluorescence microplate reader at 546/580 nm (excitation/emission). For PBMC proliferation, cells were plated and activated as above but incubated for only 16 h prior to addition of Alamar Blue. Plates were read after 6 h.

Question: How did the outcome turn out when `O=S(=O)(c1ccc(Cl)cc1)c1cc(Cl)c(Cl)cc1Cl` was run?
Answer: The outcome was “inactive”.

Question: How did the outcome turn out when `CCC(C)(C#N)N=NC(C)(C#N)CC` (stereo not given) was run?
Answer: Its outcome is “inactive”.

Question: For `CCOP(=O)(OCC)SCCSCC`, which outcome is on record?
Answer: Its outcome is “inactive”.

Question: How did the AC50 turn out when `CCOC(=O)CC(=O)CCl` was run?
Answer: The AC50 was 11 µM (active).

Question: For `Nc1c(Oc2ccccc2)cc(O)c2c1C(=O)c1ccccc1C2=O`, which outcome is on record?
Answer: Its outcome is “inactive”.

Question: For `Cc1cc(C(C)(C)c2ccc(O)c(C)c2)ccc1O`, which AC50 is on record?
Answer: Its AC50 is 17.7 µM (active).

Question: `Cc1cc(C)cc(C)c1` was tested. Which outcome did it give?
Answer: The outcome was “inactive”.

Question: Which outcome does the source give for `Oc1cccc(-c2ccccc2)c1` here?
Answer: The outcome was “inactive”.

Question: `CCCCCCCCCCCCc1cccc(S(=O)(=O)O)c1` was tested. Which outcome did it give?
Answer: Its outcome is “inactive”.

Question: `OCCCCO` was tested. Which outcome did it give?
Answer: The outcome was “inactive”.

Question: `CCOC(=O)C(SP(=S)(OC)OC)c1ccccc1` (stereo not given) was tested. Which AC50 did it give?
Answer: Its AC50 is 20 µM (active).

Question: For `Cc1ccc(OP(=O)(Oc2ccc(C)cc2C)Oc2ccc(C)cc2C)c(C)c1`, which AC50 is on record?
Answer: The AC50 was 12.9 µM (active).

Question: For `CCCCOC(=O)COC(=O)c1ccccc1C(=O)OCCCC`, which outcome is on record?
Answer: The outcome was “inactive”.

Question: How did the outcome turn out when `CCN(CC)C(=O)C(Cl)=C(C)OP(=O)(OC)OC` was run?
Answer: Its outcome is “inactive”.

Question: With `Oc1cc(Cl)c(Cl)cc1Cl` as the compound, how does the AC50 read?
Answer: Its AC50 is 25.6 µM (active).

Question: For `Cc1ccc2nc3sc(=O)sc3nc2c1`, which AC50 is on record?
Answer: Its AC50 is 3.77 µM (active).

Question: For `CC1(C)[C@H](C(=O)O[C@H](C#N)c2cccc(Oc3ccccc3)c2)[C@@H]1/C=C(\Cl)C(F)(F)F`, which outcome is on record?
Answer: The outcome was “inactive”.

Question: How did the AC50 turn out when `O=S(=O)(C(Cl)(Cl)Cl)C(Cl)(Cl)Cl` was run?
Answer: Its AC50 is 1.1 µM (active).

Question: Which outcome does the source give for `CN(C)C(=S)S` here?
Answer: The outcome was “inactive”.

Question: With `CCOC(=O)CCN(SN(C)C(=O)Oc1cccc2c1OC(C)(C)C2)C(C)C` as the compound, how does the AC50 read?
Answer: Its AC50 is 23.2 µM (active).

Question: `CCOP(=S)(OCC)SCS(=O)(=O)C(C)(C)C` was tested. Which outcome did it give?
Answer: Its outcome is “inactive”.

Question: `Oc1ccc(Cc2ccc(O)cc2)cc1` was tested. Which outcome did it give?
Answer: The outcome was “inactive”.

Question: `c1ccc(-c2cccc(-c3ccccc3)c2)cc1` was tested. Which AC50 did it give?
Answer: The AC50 was 12.4 µM (active).

Question: With `C#CCOC(=O)/C=C(C)/C=C/CC(C)CCCC(C)C` (stereo not given) as the compound, how does the AC50 read?
Answer: Its AC50 is 20 µM (active).

Question: For `CCOP(=S)(OCC)OP(=S)(OCC)OCC`, which AC50 is on record?
Answer: The AC50 was 31.2 µM (active).

Question: `O=C(N[C@H]1CN2CCC1CC2)c1ccc2c(c1)OCCO2` was tested. Which outcome did it give?
Answer: The outcome was “inactive”.

Question: How did the AC50 turn out when `Cc1ccccc1OP(=O)(Oc1ccccc1)Oc1ccccc1` was run?
Answer: Its AC50 is 20 µM (active).

Question: How did the AC50 turn out when `CC(C)N(C(=O)CCl)c1ccccc1` was run?
Answer: The AC50 was 16.8 µM (active).

Question: For `Clc1cccc(Cl)c1`, which outcome is on record?
Answer: The outcome was “inactive”.

Question: `C[C@]12CC[C@@H](O)C[C@@H]1CC[C@@H]1[C@@H]2CC[C@]2(C)C(=O)CC[C@@H]12` was tested. Which outcome did it give?
Answer: Its outcome is “inactive”.

Question: Which outcome does the source give for `O=[N+]([O-])c1cccc2ccccc12` here?
Answer: Its outcome is “inactive”.

Question: How did the outcome turn out when `Clc1cccc(Cl)c1Cl` was run?
Answer: Its outcome is “inactive”.

Question: For `c1ccc2sc(SNC3CCCCC3)nc2c1`, which outcome is on record?
Answer: Its outcome is “inactive”.

Question: How did the outcome turn out when `O=[N+]([O-])c1ccc(Nc2ccccc2)cc1` was run?
Answer: Its outcome is “inactive”.

Question: How did the AC50 turn out when `O=c1oc2ccccc2c(O)c1C(CC(O)c1ccc(-c2ccc(Br)cc2)cc1)c1ccccc1` (stereo not given) was run?
Answer: The AC50 was 6.34 µM (active).

Question: `Nc1ccc(N)cc1` was tested. Which outcome did it give?
Answer: The outcome was “inactive”.

Question: With `CC(C)(C)c1cc([N+](=O)[O-])cc(C(C)(C)C)c1O` as the compound, how does the outcome read?
Answer: Its outcome is “inactive”.

Question: `O=C(Cc1ccccc1)OCCc1ccccc1` was tested. Which AC50 did it give?
Answer: The AC50 was 2.34 µM (active).

Question: And the outcome?
Answer: Its outcome is “inactive”.

Question: With `CC(C)=CC1C(C(=O)OCc2cccc(Oc3ccccc3)c2)C1(C)C` (stereo not given) as the compound, how does the outcome read?
Answer: The outcome was “inactive”.
